Common to all, as to test: DAPPL (digital affinity profiling via proximity ligation, sequencing); 10 mM Tris-HCl pH 7.5, 50 mM NaCl, 1 mM DTT, 4% glycerol, room temperature, 30 min; GST-TFs on glutathione beads, 16-mer random dsDNA library, 0.1% formaldehyde crosslink after washing; high values mean tight binding
For assay [1], the target named is T1, FEV (Homo sapiens, UniProt Q99581 1-238).
T1 sequence: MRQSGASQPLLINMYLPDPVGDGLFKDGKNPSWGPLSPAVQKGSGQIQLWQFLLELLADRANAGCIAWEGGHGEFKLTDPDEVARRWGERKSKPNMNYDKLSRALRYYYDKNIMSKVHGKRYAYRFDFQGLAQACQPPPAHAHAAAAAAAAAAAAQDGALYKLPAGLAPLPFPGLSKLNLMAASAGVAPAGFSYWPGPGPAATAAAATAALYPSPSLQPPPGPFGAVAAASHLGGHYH
The conditions noted are these: protein: recombinant; tags: N-terminal GST; dsDNA, one strand shown. An outline of the steps: (§1)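 Beads coated with glutathione captured GST-fused human transcription factors that had been expressed in yeast, and the factors were then given DNA barcodes and pooled with a tag-only sample. The pools were incubated with 200 nmole of a random double-stranded 16-mer DNA library in Tris/NaCl/DTT/glycerol buffer for 30 min at room temperature, washed, crosslinked with 0.1% formaldehyde and proximity-ligated with BsaI/T4 ligase at 37 °C for 1 h. PCR amplification and Illumina NextSeq500 sequencing came last. Binding signal is each hexamer's read frequency for a factor divided by its frequency for the tag-only sample.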

The target in assay [2] is ETV5 (Homo sapiens, UniProt P41161 1-510). As to conditions: protein: recombinant; tags: N-terminal GST; dsDNA, one strand shown. An outline of the steps: as §1
ETV5, sequence (P41161 whole entry): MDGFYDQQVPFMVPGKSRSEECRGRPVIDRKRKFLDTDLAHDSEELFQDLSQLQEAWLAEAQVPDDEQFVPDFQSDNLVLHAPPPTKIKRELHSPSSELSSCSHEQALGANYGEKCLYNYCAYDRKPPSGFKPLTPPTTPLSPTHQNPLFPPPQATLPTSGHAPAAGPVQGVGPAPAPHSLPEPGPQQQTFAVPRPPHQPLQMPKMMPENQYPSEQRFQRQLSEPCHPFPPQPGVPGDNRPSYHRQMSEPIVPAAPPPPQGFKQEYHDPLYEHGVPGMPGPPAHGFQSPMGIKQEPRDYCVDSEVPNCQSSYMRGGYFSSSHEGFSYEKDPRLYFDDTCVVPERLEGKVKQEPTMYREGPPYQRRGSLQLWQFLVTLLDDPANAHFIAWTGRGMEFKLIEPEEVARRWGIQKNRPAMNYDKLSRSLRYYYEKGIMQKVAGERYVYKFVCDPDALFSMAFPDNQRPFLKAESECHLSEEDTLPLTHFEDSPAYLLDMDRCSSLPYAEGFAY
The target of assay [3] is HSF1 (Homo sapiens, UniProt Q00613 1-529). The conditions noted are these: protein: recombinant; tags: N-terminal GST; chain copies: 3; dsDNA, one strand shown. An outline of the steps: as §1
HSF1, sequence (Q00613 whole entry): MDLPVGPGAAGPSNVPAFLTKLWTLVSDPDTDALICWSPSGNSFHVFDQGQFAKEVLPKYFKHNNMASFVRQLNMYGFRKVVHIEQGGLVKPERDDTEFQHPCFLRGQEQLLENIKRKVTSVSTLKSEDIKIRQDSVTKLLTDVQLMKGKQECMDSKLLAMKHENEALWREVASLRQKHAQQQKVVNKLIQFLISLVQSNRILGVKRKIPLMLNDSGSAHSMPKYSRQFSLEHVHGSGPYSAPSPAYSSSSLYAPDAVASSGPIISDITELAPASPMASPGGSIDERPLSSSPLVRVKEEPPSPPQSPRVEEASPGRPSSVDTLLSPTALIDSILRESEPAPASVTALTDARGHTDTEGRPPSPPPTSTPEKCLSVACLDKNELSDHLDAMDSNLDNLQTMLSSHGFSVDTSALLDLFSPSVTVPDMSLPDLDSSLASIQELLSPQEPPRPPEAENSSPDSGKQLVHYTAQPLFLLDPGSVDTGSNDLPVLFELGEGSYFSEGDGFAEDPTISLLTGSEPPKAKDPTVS
For assay [4], the target named is T2, SPIC (Homo sapiens, UniProt Q8N5J4 1-248).
T2 sequence: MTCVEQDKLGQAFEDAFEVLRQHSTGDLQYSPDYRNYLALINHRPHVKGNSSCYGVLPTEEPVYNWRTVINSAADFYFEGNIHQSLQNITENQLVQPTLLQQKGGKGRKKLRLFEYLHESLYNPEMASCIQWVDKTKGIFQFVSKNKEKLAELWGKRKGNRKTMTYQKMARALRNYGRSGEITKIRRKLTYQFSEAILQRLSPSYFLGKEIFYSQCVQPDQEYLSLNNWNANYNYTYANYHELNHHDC
As to conditions: protein: recombinant; tags: N-terminal GST; dsDNA, one strand shown. An outline of the steps:
as §1

For assay [5], the target named is ELF4 (Homo sapiens, UniProt Q99607 1-663). As to conditions: protein: recombinant; tags: N-terminal GST; dsDNA, one strand shown. An outline of the steps:
as §1

The target of assay [6] is T3, ELK4 (Homo sapiens, UniProt P28324-2 1-405).
T3 sequence: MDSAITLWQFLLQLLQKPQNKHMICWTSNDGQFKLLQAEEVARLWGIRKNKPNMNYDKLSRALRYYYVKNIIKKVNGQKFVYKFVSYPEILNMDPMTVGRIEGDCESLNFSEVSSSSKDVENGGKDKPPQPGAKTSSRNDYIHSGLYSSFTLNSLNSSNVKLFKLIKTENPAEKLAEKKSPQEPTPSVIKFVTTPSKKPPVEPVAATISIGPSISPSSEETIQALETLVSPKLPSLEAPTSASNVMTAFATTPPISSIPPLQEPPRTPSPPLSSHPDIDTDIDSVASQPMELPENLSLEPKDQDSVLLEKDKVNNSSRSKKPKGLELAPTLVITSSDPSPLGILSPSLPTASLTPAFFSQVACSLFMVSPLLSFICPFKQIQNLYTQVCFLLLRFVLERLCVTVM
As to conditions: protein: recombinant; tags: N-terminal GST; dsDNA, one strand shown. An outline of the steps: as §1

Assay [7] deals with T4, ETV2 (Homo sapiens, UniProt O00321 1-342).
T4 sequence: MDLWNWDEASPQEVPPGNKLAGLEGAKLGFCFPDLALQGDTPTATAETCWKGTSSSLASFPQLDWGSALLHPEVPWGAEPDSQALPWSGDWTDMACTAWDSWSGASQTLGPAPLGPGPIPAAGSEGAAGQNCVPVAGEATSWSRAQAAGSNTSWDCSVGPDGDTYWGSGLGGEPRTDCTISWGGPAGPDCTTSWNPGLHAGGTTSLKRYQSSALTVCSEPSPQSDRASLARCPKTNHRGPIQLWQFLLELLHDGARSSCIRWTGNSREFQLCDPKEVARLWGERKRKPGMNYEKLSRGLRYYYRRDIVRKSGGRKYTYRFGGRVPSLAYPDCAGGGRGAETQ
As to conditions: protein: recombinant; tags: N-terminal GST; dsDNA, one strand shown. An outline of the steps: as §1

Assay [8] has as its target T5, ELF3 (Homo sapiens, UniProt P78545 1-371).
T5 sequence: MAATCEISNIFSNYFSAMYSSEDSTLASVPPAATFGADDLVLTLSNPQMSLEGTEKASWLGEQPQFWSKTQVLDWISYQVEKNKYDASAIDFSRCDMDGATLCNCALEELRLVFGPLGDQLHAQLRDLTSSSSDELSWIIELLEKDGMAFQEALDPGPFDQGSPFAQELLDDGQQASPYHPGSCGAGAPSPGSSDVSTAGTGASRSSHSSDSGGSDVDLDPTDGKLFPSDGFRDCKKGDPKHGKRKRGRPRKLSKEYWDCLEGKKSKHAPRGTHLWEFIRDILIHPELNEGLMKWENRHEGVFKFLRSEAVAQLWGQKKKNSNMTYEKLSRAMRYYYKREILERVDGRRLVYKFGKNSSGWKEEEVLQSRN
As to conditions: protein: recombinant; tags: N-terminal GST; dsDNA, one strand shown. An outline of the steps: as §1

Assay [9] addresses CRX (Homo sapiens, UniProt O43186 1-299). As to conditions: protein: recombinant; tags: N-terminal GST; dsDNA, one strand shown. An outline of the steps: as §1
The target in assay [10] is ETV1 (Homo sapiens, UniProt P50549 1-477). The conditions noted are these: protein: recombinant; tags: N-terminal GST; dsDNA, one strand shown. An outline of the steps:
as §1

Assay [11] has as its target T6, ERF (Homo sapiens, UniProt P50548 1-548).
T6 sequence: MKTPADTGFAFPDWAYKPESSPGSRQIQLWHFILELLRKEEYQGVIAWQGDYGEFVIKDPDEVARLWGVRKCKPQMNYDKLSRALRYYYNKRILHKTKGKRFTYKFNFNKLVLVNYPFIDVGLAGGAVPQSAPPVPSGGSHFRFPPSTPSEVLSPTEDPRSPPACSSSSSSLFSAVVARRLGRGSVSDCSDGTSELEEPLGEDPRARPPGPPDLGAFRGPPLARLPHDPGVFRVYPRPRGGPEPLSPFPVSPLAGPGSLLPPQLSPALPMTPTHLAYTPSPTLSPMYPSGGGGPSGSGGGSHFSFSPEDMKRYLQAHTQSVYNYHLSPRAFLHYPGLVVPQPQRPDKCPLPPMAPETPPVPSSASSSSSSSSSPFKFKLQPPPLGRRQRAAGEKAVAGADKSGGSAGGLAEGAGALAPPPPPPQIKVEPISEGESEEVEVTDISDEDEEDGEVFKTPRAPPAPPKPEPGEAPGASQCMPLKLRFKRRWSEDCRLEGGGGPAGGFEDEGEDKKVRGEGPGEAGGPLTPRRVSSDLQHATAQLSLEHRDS
The conditions noted are these: protein: recombinant; tags: N-terminal GST; dsDNA, one strand shown. An outline of the steps:
as §1

For assay [12], the target named is T7, ETV3L (Homo sapiens, UniProt Q6ZN32 1-361).
T7 sequence: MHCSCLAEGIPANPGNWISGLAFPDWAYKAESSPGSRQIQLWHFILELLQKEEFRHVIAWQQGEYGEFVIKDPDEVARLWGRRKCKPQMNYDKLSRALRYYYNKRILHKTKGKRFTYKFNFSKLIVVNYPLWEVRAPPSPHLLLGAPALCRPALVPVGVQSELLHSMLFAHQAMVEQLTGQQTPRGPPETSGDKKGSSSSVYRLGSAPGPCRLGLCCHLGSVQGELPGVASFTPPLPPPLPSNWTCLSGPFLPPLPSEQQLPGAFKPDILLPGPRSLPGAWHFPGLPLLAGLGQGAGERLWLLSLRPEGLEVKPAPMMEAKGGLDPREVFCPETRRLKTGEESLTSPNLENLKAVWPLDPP
The conditions noted are these: protein: recombinant; tags: N-terminal GST; dsDNA, one strand shown. An outline of the steps: as §1

Assay [13] has as its target T8, ETS2 (Homo sapiens, UniProt P15036 1-469).
T8 sequence: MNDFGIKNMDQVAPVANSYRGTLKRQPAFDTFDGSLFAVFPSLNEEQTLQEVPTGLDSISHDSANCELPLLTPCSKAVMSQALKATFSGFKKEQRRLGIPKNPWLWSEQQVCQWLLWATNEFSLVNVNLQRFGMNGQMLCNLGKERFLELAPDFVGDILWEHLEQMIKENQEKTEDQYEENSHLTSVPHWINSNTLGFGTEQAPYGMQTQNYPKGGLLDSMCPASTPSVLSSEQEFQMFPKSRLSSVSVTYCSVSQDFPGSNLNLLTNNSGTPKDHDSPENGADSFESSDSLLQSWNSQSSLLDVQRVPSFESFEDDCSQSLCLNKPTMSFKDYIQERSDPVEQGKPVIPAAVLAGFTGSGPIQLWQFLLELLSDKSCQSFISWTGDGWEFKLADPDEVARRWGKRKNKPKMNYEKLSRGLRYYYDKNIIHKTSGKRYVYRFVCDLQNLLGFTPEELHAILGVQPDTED
As to conditions: protein: recombinant; tags: N-terminal GST; dsDNA, one strand shown. An outline of the steps: as §1

In assay [14] the target is T9, SPDEF (Homo sapiens, UniProt O95238 1-335).
T9 sequence: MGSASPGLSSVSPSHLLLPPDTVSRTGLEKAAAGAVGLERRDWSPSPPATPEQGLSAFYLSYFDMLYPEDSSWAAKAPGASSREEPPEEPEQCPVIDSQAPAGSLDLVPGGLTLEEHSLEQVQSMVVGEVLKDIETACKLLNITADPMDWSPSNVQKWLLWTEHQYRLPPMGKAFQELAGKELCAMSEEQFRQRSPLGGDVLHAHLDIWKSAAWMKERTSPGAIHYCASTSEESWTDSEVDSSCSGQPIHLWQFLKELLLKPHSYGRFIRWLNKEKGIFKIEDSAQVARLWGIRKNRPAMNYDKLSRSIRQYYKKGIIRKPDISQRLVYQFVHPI
As to conditions: protein: recombinant; tags: N-terminal GST; dsDNA, one strand shown. An outline of the steps:
as §1

In assay [15] the target is T10, ETV7 (Homo sapiens, UniProt Q9Y603 1-341).
T10 sequence: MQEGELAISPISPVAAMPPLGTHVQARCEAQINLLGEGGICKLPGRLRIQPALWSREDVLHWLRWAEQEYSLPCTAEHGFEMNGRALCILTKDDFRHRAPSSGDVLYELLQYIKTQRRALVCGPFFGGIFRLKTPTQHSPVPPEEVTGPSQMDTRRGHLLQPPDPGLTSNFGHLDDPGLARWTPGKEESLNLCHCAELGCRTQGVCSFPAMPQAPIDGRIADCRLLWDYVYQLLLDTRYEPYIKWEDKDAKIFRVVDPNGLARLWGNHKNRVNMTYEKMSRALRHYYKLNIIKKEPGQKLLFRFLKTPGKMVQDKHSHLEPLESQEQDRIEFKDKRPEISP
As to conditions: protein: recombinant; tags: N-terminal GST; dsDNA, one strand shown. An outline of the steps: as §1

For assay [16], the target named is T11, ELF5 (Homo sapiens, UniProt Q9UKW6-2 1-255).
T11 sequence: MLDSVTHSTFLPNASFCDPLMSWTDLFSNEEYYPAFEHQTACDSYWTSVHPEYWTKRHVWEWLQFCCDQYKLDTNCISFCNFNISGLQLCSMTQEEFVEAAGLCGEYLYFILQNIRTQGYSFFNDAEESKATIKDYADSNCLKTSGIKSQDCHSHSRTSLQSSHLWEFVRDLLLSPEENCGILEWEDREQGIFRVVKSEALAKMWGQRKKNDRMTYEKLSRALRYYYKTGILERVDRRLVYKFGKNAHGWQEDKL
The conditions noted are these: protein: recombinant; tags: N-terminal GST; dsDNA, one strand shown. An outline of the steps:
as §1

The target in assay [17] is T12, ETV3 (Homo sapiens, UniProt P41162-2 1-143).
T12 sequence: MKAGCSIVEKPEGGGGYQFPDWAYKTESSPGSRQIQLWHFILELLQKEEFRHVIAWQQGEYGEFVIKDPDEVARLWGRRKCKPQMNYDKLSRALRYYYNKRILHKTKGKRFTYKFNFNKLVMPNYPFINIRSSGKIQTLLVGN
The conditions noted are these: protein: recombinant; tags: N-terminal GST; dsDNA, one strand shown. An outline of the steps:
as §1

The target in assay [18] is ETV6 (Homo sapiens, UniProt P41212 1-452). The conditions noted are these: protein: recombinant; tags: N-terminal GST; dsDNA, one strand shown. An outline of the steps:
as §1

ELF4, sequence (Q99607 whole entry): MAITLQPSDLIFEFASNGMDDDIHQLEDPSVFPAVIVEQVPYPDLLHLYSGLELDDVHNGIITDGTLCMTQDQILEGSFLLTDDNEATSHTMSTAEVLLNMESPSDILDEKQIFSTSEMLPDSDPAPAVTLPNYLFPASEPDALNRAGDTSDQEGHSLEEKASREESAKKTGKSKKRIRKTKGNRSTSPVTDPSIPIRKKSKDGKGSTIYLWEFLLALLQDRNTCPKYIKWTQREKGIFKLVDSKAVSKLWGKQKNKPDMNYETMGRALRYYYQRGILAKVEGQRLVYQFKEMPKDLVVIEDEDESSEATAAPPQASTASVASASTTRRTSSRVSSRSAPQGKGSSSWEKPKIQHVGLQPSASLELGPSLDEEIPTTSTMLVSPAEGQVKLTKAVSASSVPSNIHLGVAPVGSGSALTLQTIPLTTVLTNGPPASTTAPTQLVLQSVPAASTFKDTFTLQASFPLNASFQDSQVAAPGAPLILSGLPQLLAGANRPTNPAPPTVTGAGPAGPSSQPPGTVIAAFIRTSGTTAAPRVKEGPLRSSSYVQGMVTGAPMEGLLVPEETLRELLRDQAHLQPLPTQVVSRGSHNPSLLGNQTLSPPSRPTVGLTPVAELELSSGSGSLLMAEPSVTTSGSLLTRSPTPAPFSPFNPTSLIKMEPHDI
ETV1, sequence (P50549 whole entry): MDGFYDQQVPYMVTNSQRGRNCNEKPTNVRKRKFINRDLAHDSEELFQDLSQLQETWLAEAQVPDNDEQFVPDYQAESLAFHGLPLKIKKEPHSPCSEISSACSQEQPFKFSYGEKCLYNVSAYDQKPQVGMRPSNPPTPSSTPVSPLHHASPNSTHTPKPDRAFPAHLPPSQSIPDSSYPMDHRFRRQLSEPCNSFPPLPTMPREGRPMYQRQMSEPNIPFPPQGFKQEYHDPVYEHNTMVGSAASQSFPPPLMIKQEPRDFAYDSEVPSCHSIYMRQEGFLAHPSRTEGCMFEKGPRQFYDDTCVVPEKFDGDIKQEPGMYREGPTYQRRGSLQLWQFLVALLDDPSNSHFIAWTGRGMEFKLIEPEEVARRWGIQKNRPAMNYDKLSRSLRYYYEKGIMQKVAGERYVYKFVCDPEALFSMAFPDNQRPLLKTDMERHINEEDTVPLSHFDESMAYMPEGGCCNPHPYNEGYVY
CRX, sequence (O43186 whole entry): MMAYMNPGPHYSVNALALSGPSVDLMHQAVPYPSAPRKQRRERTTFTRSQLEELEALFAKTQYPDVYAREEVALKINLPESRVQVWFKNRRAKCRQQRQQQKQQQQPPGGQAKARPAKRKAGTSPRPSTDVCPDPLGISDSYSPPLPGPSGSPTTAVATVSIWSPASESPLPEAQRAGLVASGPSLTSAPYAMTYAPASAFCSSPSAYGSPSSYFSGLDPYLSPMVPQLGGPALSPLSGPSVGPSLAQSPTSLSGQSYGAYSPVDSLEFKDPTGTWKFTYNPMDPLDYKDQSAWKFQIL
ETV6, sequence (P41212 whole entry): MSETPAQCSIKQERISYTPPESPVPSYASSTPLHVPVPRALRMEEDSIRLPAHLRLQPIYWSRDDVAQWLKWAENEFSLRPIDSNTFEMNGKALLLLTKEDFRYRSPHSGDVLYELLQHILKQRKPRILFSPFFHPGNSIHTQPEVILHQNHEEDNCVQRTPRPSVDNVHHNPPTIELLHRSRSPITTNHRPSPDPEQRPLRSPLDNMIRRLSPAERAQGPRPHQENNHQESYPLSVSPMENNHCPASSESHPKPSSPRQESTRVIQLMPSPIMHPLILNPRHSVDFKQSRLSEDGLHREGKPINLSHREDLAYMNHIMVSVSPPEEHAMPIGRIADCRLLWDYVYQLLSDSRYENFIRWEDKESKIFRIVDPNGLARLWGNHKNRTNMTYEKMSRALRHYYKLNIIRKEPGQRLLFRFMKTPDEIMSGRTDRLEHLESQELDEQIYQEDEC

With CATTTT, the binding signal in assay [1] was 1.19 fold enrichment (6-mer frequency, TF over GST control); in assay [2] it was 1.23 fold enrichment (6-mer frequency, TF over GST control); in [3] it was 1.19 fold enrichment (6-mer frequency, TF over GST control); in assay [4] it was 1.18 fold enrichment (6-mer frequency, TF over GST control); in assay [5], 1.32 fold enrichment (6-mer frequency, TF over GST control); in [6] it was 1.32 fold enrichment (6-mer frequency, TF over GST control). Moreover, the binding signal in [7] is 1.35 fold enrichment (6-mer frequency, TF over GST control); in [8], 1.21 fold enrichment (6-mer frequency, TF over GST control); in assay [9], 1.04 fold enrichment (6-mer frequency, TF over GST control); in assay [10], 1.24 fold enrichment (6-mer frequency, TF over GST control); in [11] it was 1.22 fold enrichment (6-mer frequency, TF over GST control); in [12], 1.24 fold enrichment (6-mer frequency, TF over GST control). The binding signal is 1.1 fold enrichment (6-mer frequency, TF over GST control) in assay [13]; 1.06 fold enrichment (6-mer frequency, TF over GST control) in assay [14]; 1.2 fold enrichment (6-mer frequency, TF over GST control) in [15]; 1.22 fold enrichment (6-mer frequency, TF over GST control) in assay [16]; 1.18 fold enrichment (6-mer frequency, TF over GST control) in assay [17]; 1.28 fold enrichment (6-mer frequency, TF over GST control) in assay [18].
